# PubChem BioAssay AID651710 (Broad Institute, 2012)
# The campaign covered roughly 360,000 compounds. About 1,600 (0.44%) were called active. Shown is part of a subset that was picked to be rich in actives. Values without a mark were called inactive.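 Rule for the calls: active = every replicate showing at least 50% inhibition; inconclusive = mean inhibition at least 50% but not in every replicate; inactive = the rest.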
# Target: DNA repair protein RAD52 homolog (Homo sapiens) (UniProt P43351)
# Test: RAD52 DNA annealing inhibitors, primary screen, biochemical, FRET, single point, set 2 (AID 651710)
# Conditions: recombinant RAD52 DNA annealing, FRET fluorescence; at 18.7 µM; hits give high values
# DNA repair protein RAD52 homolog (Homo sapiens), sequence (P43351 whole entry, looked up): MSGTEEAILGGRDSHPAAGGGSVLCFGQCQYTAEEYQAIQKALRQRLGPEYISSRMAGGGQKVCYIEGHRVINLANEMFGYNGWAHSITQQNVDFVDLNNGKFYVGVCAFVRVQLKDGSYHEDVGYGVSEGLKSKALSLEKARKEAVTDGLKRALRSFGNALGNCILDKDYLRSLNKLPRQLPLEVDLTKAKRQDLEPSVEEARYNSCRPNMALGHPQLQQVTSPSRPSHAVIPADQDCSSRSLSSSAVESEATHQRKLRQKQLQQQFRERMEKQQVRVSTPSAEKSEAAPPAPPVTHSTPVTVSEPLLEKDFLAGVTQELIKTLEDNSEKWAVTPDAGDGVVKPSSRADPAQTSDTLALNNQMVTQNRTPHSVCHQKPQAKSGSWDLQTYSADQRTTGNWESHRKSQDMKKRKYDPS
row,SMILES,inhibition
1,COc1cccc(-c2ccc([C@H]3[C@H]4CN(C(=O)Cc5ccncc5)CCCCN4[C@H]3CO)cc2)c1,-63.8%
2,C[C@@H]1CN([C@H](C)CO)C(=O)CCCn2cc(nn2)CO[C@@H]1CN(C)C(=O)Oc1cccc2ccccc12,-6.69%
3,COc1c(O)ccc2c1-c1c3c(cc4c1C(C2)N(C)CC4)OCO3 (stereo not given),6.1%
4,COc1ccc2c(c1O)-c1cccc3c1[C@@H](C2)N(C)CC3,60.5% (active)
5,COc1ccc2c(c1)[C@@]13CCCCC1[C@@H](C2)NCC3 (stereo not given in full),-7.04%
6,Clc1ccc([C@@H]2CC3CCC2N3)cn1 (stereo not given in full),-8.46%
7,O=c1[nH]c2ccccc2n1C1CCN(C(c2ccccc2)c2nnnn2Cc2ccccc2)CC1 (stereo not given),-11.7%
8,CCOc1cccc(=NC2CCCCC2)c2c(C)[nH]c(C)c12,79.1% (active)
9,COc1ccc(C#Cc2ccc([C@H]3[C@H](CO)N4CCCCN(C(=O)Cc5ccccc5)C[C@@H]34)cc2)cc1,-26.3%
10,CCCCCCCCCCCCn1ccc(=N)cc1,50% (active)
11,N#Cc1cccc(-c2ccc([C@H]3[C@@H](CO)N4CCCCN(C(=O)Cc5cccnc5)C[C@@H]34)cc2)c1,-17%
12,O=C(O)[C@H]1[C@H](CO)[C@H]2Cn3c(ccc(-c4ccccc4F)c3=O)[C@@H]1N2C(=O)c1cccnc1,6.1%
13,O=C(Cc1ccccc1)N1CCCCN2[C@H](C1)[C@H](c1ccc(C#CC3(O)CCCC3)cc1)[C@@H]2CO,-14.9%
14,COC(=O)[C@H]1[C@H](CO)[C@H]2Cn3c(ccc(C4=CCCC4)c3=O)[C@@H]1N2C(=O)CC1CC1,-4.86%
15,O=C(Cc1ccncc1)N1CCCCN2[C@H](CO)[C@@H](c3ccc(C#CC4(O)CCCC4)cc3)[C@H]2C1,1.26%
16,O=C(Cc1cccnc1)N1CCCCN2[C@@H](CO)[C@H](c3ccc(C#CC4CCCC4)cc3)[C@@H]2C1,11.6%
17,CCC(C)NC1(c2ccccc2)CCCCC1 (stereo not given),-8.77%
18,O=C(O)[C@H]1[C@H](CO)[C@H]2Cn3c(cccc3=O)[C@@H]1N2C(=O)c1ccccc1,2.96%
19,CC1=CC(=Cc2sc3ccccc3[n+]2C)C=C(C)O1,60.3% (active)
20,COC1=C[C@@H]2[C@@H]3Cc4ccc(OC)c(O)c4[C@]2(CCN3C)CC1=O,-9.71%
21,O=C(Cc1ccncc1)N1CCCCN2[C@@H](CO)[C@H](c3ccc(-c4ccncc4)cc3)[C@@H]2C1,-1.75%
22,OC[C@@H]1[C@H]2c3ccccc3NC[C@H]2N1Cc1cccnc1,0.281%
23,C[N+]1(C)CCOC(O)(c2ccc(-c3ccc(C4(O)C[N+](C)(C)CCO4)cc3)cc2)C1 (stereo not given),70.8% (active)
24,O=C(NC[C@@H]1CC[C@H]2NC[C@H]2O1)C1CCCC1,-11.1%
25,O=C(Cc1ccncc1)N1CCCCN2[C@@H](CO)[C@H](c3ccc(C#CC4(O)CCCC4)cc3)[C@@H]2C1,-1.57%
